# Measurements: the supplement of paper PMC6555819
# Assays:
# Assay in all cases: PBM binding z-score (relative to random genomic background probes); higher = stronger binding; sequences stand for … in GC…GCGATTGACAGCGTAGAATGAAGG
# [1] = tested on: FXR:RXRa (NR concentration 270 nM, RXRa partner concentration 90 nM)
# Outline: (§1)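 For binding z-scores, the reference was random background probes on custom Agilent 4×180K protein-binding microarrays. These arrays were incubated 1 h with ligand-free nuclear receptor dimers in PBS pH 7.4, 2% milk, 0.02% Triton X-100, 1 mM DTT, 0.2 mg/mL BSA and 0.4 mg/ml salmon testes DNA. Fluorescence was scanned after antibody detection of each partner (one per run) and regression-normalized.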
# [2] = tested on: LXRa:RXRa (NR concentration 270 nM, RXRa partner concentration 90 nM)
# Outline: as §1
# [3] = tested on: LXRa homodimer (NR concentration 270 nM)
# Outline: as §1
# [4] = tested on: LXRb:RXRa (NR concentration 270 nM, RXRa partner concentration 90 nM)
# Outline: as §1
# [5] = tested on: LXRb homodimer (NR concentration 270 nM)
# Outline: as §1
# [6] = tested on: PPARa:RXRa (NR concentration 270 nM, RXRa partner concentration 90 nM)
# Outline: as §1
# [7] = tested on: PPARg:RXRa (NR concentration 180 nM, RXRa partner concentration 90 nM)
# Outline: as §1
# [8] = tested on: PPARg:RXRa 270nM:90nM, anti-RXR (NR concentration 270 nM, RXRa partner concentration 90 nM)
# Outline: as §1
# [9] = tested on: PPARg:RXRa 30nM:10nM, anti-RXR (NR concentration 30 nM, RXRa partner concentration 10 nM)
# Outline: as §1
# [10] = tested on: PPARg:RXRa 90nM:30nM, anti-RXR (NR concentration 90 nM, RXRa partner concentration 30 nM)
# Outline: as §1
# [11] = tested on: PPARg:RXRa DBDmut IVT, anti-RXR (DBD mutation: RXRa K156A/R161A, NR concentration 270 nM, RXRa partner concentration 90 nM)
# Outline: as §1
# [12] = tested on: PPARg:RXRa IVT, anti-PPARg (NR concentration 270 nM, RXRa partner concentration 90 nM)
# Outline: as §1
# [13] = tested on: PPARg DBDmut:RXRa IVT, anti-PPARg (DBD mutation: PPARg1 K132A/R137A, NR concentration 270 nM, RXRa partner concentration 90 nM)
# Outline: as §1
# [14] = tested on: PPARg DBDmut IVT, anti-PPARg (DBD mutation: PPARg1 K132A/R137A, NR concentration 270 nM)
# Outline: as §1
# [15] = tested on: PPARg homodimer (NR concentration 180 nM)
# Outline: as §1
# [16] = tested on: PXR:RXRa (NR concentration 270 nM, RXRa partner concentration 90 nM)
# Outline: as §1
# [17] = tested on: PXR homodimer (NR concentration 270 nM)
# Outline: as §1
# [18] = tested on: RARa:RXR (NR concentration 270 nM, RXRa partner concentration 90 nM)
# Outline: as §1
# [19] = tested on: RARa homodimer (NR concentration 270 nM)
# Outline: as §1
# [20] = tested on: RARb:RXRa (NR concentration 270 nM, RXRa partner concentration 90 nM)
# Outline: as §1
Sequence,PBM binding z-score [1],PBM binding z-score [2],PBM binding z-score [3],PBM binding z-score [4],PBM binding z-score [5],PBM binding z-score [6],PBM binding z-score [7],PBM binding z-score [8],PBM binding z-score [9],PBM binding z-score [10],PBM binding z-score [11],PBM binding z-score [12],PBM binding z-score [13],PBM binding z-score [14],PBM binding z-score [15],PBM binding z-score [16],PBM binding z-score [17],PBM binding z-score [18],PBM binding z-score [19],PBM binding z-score [20]
CAAACTAGGTGACGAAAGGTCAAAGTCGAATGAC,5.48,6.5,5.58,5.5,2.04,6.16,8.73,7.47,4.53,7.2,8.02,7.93,1.7,2.14,4.87,5.93,1.38,6.62,1.88,4.82
TATTGTAGATCAGCAGGTTAAGAAAGCTGGCCAA,-0.221,-0.214,-0.56,-0.0553,-0.105,0.342,-0.269,0.483,-0.249,0.429,-0.472,0.909,0.264,-0.14,-0.31,-0.184,-0.219,-0.00412,-0.421,-0.104
AGAATGAGGTTATACGGAGATCAGGGAAGAAAGT,2.36,1.94,0.0841,1.7,0.0612,3.29,1.7,2.04,0.685,1.45,2.35,2.05,1.14,0.774,0.836,1.25,0.96,1.74,0.352,1.5
AATACAGGGTCGTCGTAGGCCAGAGTACGCACAG,2.12,1.97,0.0247,1.42,0.00201,2.91,1.93,1.36,0.194,0.808,-0.0628,0.91,0.684,0.302,0.517,1.7,0.241,2.19,0.296,1.72
TCAAATAGGTAATACAGGTGAAAGTCGGCATCTA,0.834,1.29,0.418,0.892,0.0118,2.04,1.14,2.72,4.16,3.5,3.6,2.94,1.25,1.14,0.815,0.771,0.46,0.82,1.66,0.777
CCTGCTAGGTCAATGGTCAGCTGAAGCAGCTCGC,3.06,2.17,-0.221,1.45,-0.203,3.22,4.4,5.35,2.69,4.92,4.48,4.13,0.258,-0.168,1.14,0.872,-0.578,1.71,-0.46,3.85
